Shown are actives, neighbours in structure and some others; about 10% of the full set was active somewhere.
RORg inh: ROR gamma (mouse) transcription inhibition | 310,000 tested, 5.4% active | Drosophila S2 Gal4-RORgamma UAS-luciferase reporter, 20 h | AID 2551 | Potency, µM (doses to about 53.6 µM), inactives show at the highest dose activity change, negative = inhibition, hits mostly inhibitors; also: % is scaled to controls: 0 for no effect and ±100 for the full control effect; nearly all actives have a fitted effect of over 60% in size
Target sequence (P51450 whole entry, looked up, the tested form may be a part): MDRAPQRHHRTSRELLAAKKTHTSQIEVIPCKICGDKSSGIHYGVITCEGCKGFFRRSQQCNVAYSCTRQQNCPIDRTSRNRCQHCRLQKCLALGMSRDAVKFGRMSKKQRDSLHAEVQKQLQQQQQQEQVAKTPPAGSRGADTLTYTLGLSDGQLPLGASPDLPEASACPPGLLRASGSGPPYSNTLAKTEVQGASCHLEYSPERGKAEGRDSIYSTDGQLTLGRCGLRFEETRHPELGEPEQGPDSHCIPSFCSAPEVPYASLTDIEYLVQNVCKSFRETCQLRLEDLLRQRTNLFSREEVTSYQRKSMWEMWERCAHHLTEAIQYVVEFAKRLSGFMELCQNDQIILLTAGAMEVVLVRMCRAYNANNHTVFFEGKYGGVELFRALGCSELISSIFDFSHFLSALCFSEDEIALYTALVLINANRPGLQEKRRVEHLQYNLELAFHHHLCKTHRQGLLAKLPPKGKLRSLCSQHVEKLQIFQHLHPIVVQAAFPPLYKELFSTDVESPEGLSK
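Drosophila S2 cells stably expressing Gal4-DBD/mouse RORγ fusion under metallothionein promoter plus UAS-luciferase; compound 1 h, then 700 uM CuSO4 induction for 20 h at ambient temperature; inhibition read as reduced luminescence.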
KB-V1 MDR tox: KB-V1 MDR subline cytotoxicity; KB-V1 MDR cells viability, CellTiter-Glo, 72 h; AID 1347076; 400,000 tested, 3.4% active; Potency, µM (top dose mostly 46.1 µM), actives largely listed as cytotoxic; also: % is scaled to controls: 0 for no effect and ±100 for the full control effect; nearly all actives have a fitted effect of over 60% in size
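Following 72 h at 37 degrees C with compound, KB-V1 cell viability was read by CellTiter-Glo luminescence, medium being phenol-red-free DMEM plus 10% FBS; concentration-response parameters came from normalized, curve-fitted qHTS data.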
KB-3-1 cytotox: KB-3-1 parental cell cytotoxicity; Potency, µM (doses to about 46.1 µM), usual class: cytotoxic; KB-3-1 viability, CellTiter-Glo ATP luminescence, 72 h; 400,000 tested, 1.4% active; also: % is scaled to controls: 0 for no effect and ±100 for the full control effect; nearly all actives have a fitted effect of over 60% in size
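Cytotoxicity measured as CellTiter-Glo luminescence after 72 h at 37 C. Compound titrations were pinned onto drug-naive KB-3-1 parental adenocarcinoma cells grown in DMEM with 10% FBS, and normalized data fitted to concentration-response curves.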
MCF10A rereplic: inducers of DNA re-replication in MCF 10A breast cells; MCF 10A DNA re-replication, Hoechst nuclear intensity, 48 h; Potency, µM (series often up to 46.1 µM), for inactives: top-dose activity, positive = re-replication, usual class: activators; 350,000 tested, 2.9% active; AID 624296; also: % of control where 0% means no effect; nearly all actives have a fitted effect of over 50% in size
SW480 rereplic: induces DNA re-replication in SW480 colon adenocarcinoma cells; SW480 DNA re-replication, Hoechst DNA content imaging, 48 h; 340,000 tested, 1.8% active; Potency, µM (highest dose often 46.1 µM), for inactives: at the top dose re-replication activation, actives largely listed as activators; AID 624297; also: % of control where 0% means no effect; nearly all actives have a fitted effect of over 55% in size
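DNA re-replication was detected as more nuclei of elevated Hoechst intensity after 48 hr exposure to compound (23 nL pinned per well of 250 cells).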
Gal4-VP16 FLuc: Gal4-VP16 reporter inhibition counter-screen; Potency, µM (highest dose often 53.6 µM), without a hit: at the top dose activity, negative = inhibition, most hits filed as inhibitors; Drosophila S2 Gal4-VP16 UAS-luciferase, luminescence, 20 h; 310,000 tested, 3.5% active;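 also: Gal4-VP16 expression switched on by copper sulfate through the metallothionein promoter; % is scaled to controls: 0 for no effect and ±100 for the full control effect; nearly all actives have a fitted effect of over 50% in size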
Starred values were filed as active, the others as inactive; i = inactive; ? = inconclusive; · = no result shown; ! = not active in a repeat; [ ] = another dose, or the depositor's remark. Calls follow the shape of the dose curve; as a rule, active = well fitted curve in the direction sought with a large enough effect; inconclusive = small, poorly fitted or top-dose-only effect, or another doubt; inactive = no such curve, though single readings can be large; an effect the other way counts as inactive or inconclusive. Potency is read from the fitted curve at half-maximal effect.

SMILES	RORg inh	KB-V1 MDR tox	KB-3-1 cytotox	MCF10A rereplic	SW480 rereplic	Gal4-VP16 FLuc
Cc1c(C(=O)c2cccc3ccccc23)c2cccc3c2n1[C@@H](CN1CCOCC1)CO3	-19%	·	·	·	·	-3%
CC1OC(=O)C(C(C)C)NC(=O)C(C(C)C)OC(=O)C(C(C)C)NC(=O)C(C)OC(=O)C(C(C)C)NC(=O)C(C(C)C)OC(=O)C(C(C)C)NC(=O)C(C)OC(=O)C(C(C)C)NC(=O)C(C(C)C)OC(=O)C(C(C)C)NC1=O (stereo not drawn)	0.25µM*	·	·	·	·	0.56µM*
O=C(c1ccncc1)N1CCC2(CC1)CN(Cc1ccccc1)C2	-5%	·	·	·	·	-2%
C[C@@H]1C[C@@H]2[C@H]([C@H]3C=C(COC(=O)c4ccccc4)[C@@H](O)[C@]4(O)[C@@H](O)C(OC(=O)c5ccccc5)=C[C@@]14C3=O)C2(C)C	3%	·	·	·	·	-19%
O=[N+]([O-])c1ccc(N(CCO)CCO)c2c1no[n+]2[O-]	·	21µM*	4.6µM*	·	·	·
CC12CCC(O)CC1CCC1C2CCC2(C)C(C3=CC(=O)OC3)CCC12O (stereo not drawn)	·	0.73µM*	1.2µM*	?	5.8µM*	·
CC1CC2CC(=O)CCC2(C)C2CCC3(C)C(O)CCC3C12 (stereo not drawn)	·	5.8µM*	?	·	·	·
CN1[C@H]2CC(=O)C[C@@H]1[C@@H](O)C2	23%[16.9 µM]	·	·	·	·	-3%[17 µM]
COc1cc2c(cc1OC)[C@@]13CCN4CC5=CCOC6CC(=O)N2C1[C@H]6[C@@H]5C[C@@H]43 (stereo partly drawn)	-2%	·	·	-4%	4%	4%
CCN1CCC[C@@H](OC(=O)C(c2ccccc2)c2ccccc2)C1	26%[2.98 µM]	·	·	-5%[20.6 µM]	-9%[20.6 µM]	-4%[17 µM]
CN(Cc1ccc(OC(F)F)cc1)Cc1nc2c(Br)cc(Br)cc2c(=O)[nH]1	3.2µM*	i	i	15%	?	13µM*
O=[N+]([O-])c1cc(C(F)(F)F)c(Cl)c([N+](=O)[O-])c1Nc1ncc(C(F)(F)F)cc1Cl	·	?	1.5µM*	·	·	·
CC(C)Br	13%	·	·	·	·	-2%
CC[C@@H](CO)NC(=O)[C@@H]1C=C2c3cccc4c3c(cn4C)C[C@H]2N(C)C1	18µM*!	i	i	8%	-4%	?
COc1ccc(OC(=O)N2C/C(=C/c3ccccc3)C(=O)/C(=C\c3ccccc3)C2)cc1	·	?	?	7.3µM*	3.7µM*	·
CCN(CC)c1ccc(N=Cc2c(O)n(Cc3ccco3)c(=O)[nH]c2=O)cc1	-12%	i	i	26µM*	70%	-5%
COc1ccc(Cc2nccc3cc(OC)c(OC)cc23)cc1OC	?	?	i	?	?	28µM*!
C[C@]12CC[C@H](O)C[C@H]1CC[C@@H]1[C@@H]2CC[C@]2(C)[C@@H](C3=CC(=O)OC3)CC[C@]12O	·	1.5µM*	1.6µM*	?	?	·
Cc1ccc(-c2cn3c(=S)[nH]nc3s2)cc1	2.8µM*	?	i	0%	-12%	?
CC[C@]1(O)CC(O[C@@H]2CC(N(C)C)C(O)C(C)O2)c2c(cc3c(c2O)C(=O)c2c(O)ccc(O)c2C3=O)C1C(=O)OC (stereo partly drawn)	1.1µM*	·	·	·	·	2.2µM*
Cc1nc2c(=O)n(C)c(=O)nc-2n(C)n1	?	6.5µM*	5.2µM*	9.2µM*	0.52µM*	3.5µM*
C/C=C(/C)C(=O)OC1CC[C@]2(C)C3CCC4[C@]5(O)CC(O)[C@]6(O)C(CN7CC(C)CCC7[C@]6(C)O)[C@]5(O)C[C@@]42O[C@]13O (stereo partly drawn)	-1%	·	·	·	·	2%
CCN1C[C@]2(COC)CC[C@H](O)[C@@]34[C@@H]5C[C@H]6[C@@H](OC)[C@H]5[C@](O)(C[C@@H]6OC)[C@@](O)([C@@H](OC)[C@H]23)[C@@H]14	-20%[16.9 µM]	·	·	·	·	6%[17 µM]
Cc1ccsc1/C=N/NC(=O)c1cccc(S(=O)(=O)Nc2ccccc2Cl)c1	2.5µM*	i	i	2%	-3%	3.2µM*
c1ccc(N=Nc2ccccc2)cc1	31%	·	·	·	·	3%
SMILES	RORg inh	KB-V1 MDR tox	KB-3-1 cytotox	MCF10A rereplic	SW480 rereplic	Gal4-VP16 FLuc
CN(C)C(=O)Oc1c(Cl)cc(Cl)c2cccnc12	15%	i	i	-11%	3%	10%
O=C(c1ccc2c(c1)OCO2)C1CCCN(Cc2ccccn2)C1 (stereo not drawn)	3.2µM*	i	i	13%	-4%	?
CC[C@@H]1CN2CCc3cc(OC)c(OC)cc3[C@H]2C[C@@H]1C[C@H]1NCCc2cc(OC)c(OC)cc21	0.56µM*	·	·	·	·	?
CC(C)CCOP(=O)(c1ccc(N(C)C)cc1)C(O)c1ccc(Cl)cc1Cl (stereo not drawn)	0%	?	?	?	?	-10%
CC(C)C(O)(C(=O)OC[C@@H]1CC[N+]2([O-])CCCC12)C(C)O (stereo partly drawn)	-1%	·	·	·	·	-11%
CC1(C)[C@H](C(=O)O[C@H](C#N)c2cccc(Oc3ccccc3)c2)[C@@H]1C=C(Br)Br	9%	·	·	·	·	5%
COc1ccc2c(c1OC)C(=O)O[C@H]2[C@H]1c2cc3c(cc2CCN1C)OCO3	-4%[16.9 µM]	·	·	·	·	5%[17 µM]
COc1cccc(-n2c(C)nc3ccccc3c2=O)c1	-5%	i	i	-2%	-1%	-9%
CN(C)c1c([N+](=O)[O-])cc(N2C(=O)C=CC2=O)cc1[N+](=O)[O-]	·	i	?	13µM*	16µM*	·
N#CC(C#N)=C(C#N)c1ccc(Nc2ccccc2)cc1	?	?	i	?	?	14µM*
CCCCCCCCCC(=O)O[C@H]1CC[C@H]2[C@@H]3CCC4=CC(=O)CC[C@@H]4[C@H]3CC[C@]12C	7%	·	·	-9%	-4%	5%
Cc1ccccc1CCNCc1cc2cccc(C)c2[nH]c1=O	?	i	i	13%	-7%	10µM*
O=C(/C=C/c1c[nH]c2ccccc12)c1c(O)n(CCc2ccccc2)c(=O)[nH]c1=O	5%	?	i	16µM*	18µM*	2%
CC(=NCCO)c1c(O)n(C2CCCCC2)c(=O)[nH]c1=O	18%	i	i	-2%	2%	-17%
CN1CCN(c2ccc([N+](=O)[O-])c3no[n+]([O-])c23)CC1	1.3µM*	?	?	2.3µM*	?	5.6µM*
COc1ccc(Cn2c(N)c(C(=O)NCc3ccco3)c3nc4ccccc4nc32)cc1OC	27%	21µM*	?	?	0.52µM*	-9%

High-throughput results as filed in PubChem.
